In the supplement of paper PMC12645437, “Orthogonal IMiD-Degron Pairs Induce Selective Protein Degradation in Cells” (ACS Chemical Biology, 2025):
Whole data set: some 8,300 sequences, median “log2 fold change of degron read counts, EGFP-low vs EGFP+ sorted cells (limma voom), compound-induced degradation” near -1.1, cut for the highest 2% near 3.2. This excerpt belongs to a sample that is enriched for the highest values.

T1: CRBN, Q96SW2
T1 chain: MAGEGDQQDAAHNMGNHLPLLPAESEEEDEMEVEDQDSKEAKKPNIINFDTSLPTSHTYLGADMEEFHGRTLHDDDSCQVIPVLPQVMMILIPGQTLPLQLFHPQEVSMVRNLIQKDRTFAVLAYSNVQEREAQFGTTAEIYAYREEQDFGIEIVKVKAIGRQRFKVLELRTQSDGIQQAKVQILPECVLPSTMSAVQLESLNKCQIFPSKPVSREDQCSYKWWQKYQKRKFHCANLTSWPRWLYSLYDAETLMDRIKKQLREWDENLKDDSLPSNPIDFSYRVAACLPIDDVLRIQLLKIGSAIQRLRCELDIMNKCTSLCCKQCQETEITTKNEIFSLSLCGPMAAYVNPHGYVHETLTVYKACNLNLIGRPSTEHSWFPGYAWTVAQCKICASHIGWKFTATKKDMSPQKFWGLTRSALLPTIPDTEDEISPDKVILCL


Biological target: T1, CRBN, Q96SW2
Assay: log2 fold change of degron read counts, EGFP-low vs EGFP+ sorted cells (limma voom), compound-induced degradation; higher = more compound-induced degradation of the degron-EGFP fusion; degrons are variants of IKZF1/3 zinc finger 2; compound dose not given here
Details: Jurkat, 18 h
[1] = compound: compound 19 (5-tert-butyl-thalidomide)
[2] = compound: compound 22 (5-morpholino-thalidomide)
[3] = compound: compound 33 (diphenyl IMiD analogue)
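Further: pooled lentiviral library of zinc finger degron-EGFP fusions in mCherry-positive Jurkat cells, FACS-sorted after compound exposure, with degron abundance counted by next-generation sequencing.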

| Sequence | log2 fold change of degron read counts [1] | log2 fold change of degron read counts [2] | log2 fold change of degron read counts [3] | log2 fold change of degron read counts (compound: thalidomide) |
| --- | --- | --- | --- | --- |
| FGCSVCGHIFTQKGNLLRHIKL [46F_47G_49S_50V_52G_53H_54I_55F_67L_, Q9UKT9] | -1.23 | -2.7 | -2.06 | -1.9 |
| LHCPICGFDCTQKGNLLRHIKL [46L_47H_49P_50I_52G_53F_54D_55C_67L_, Q9UKT9] | -1.62 | -1.37 | 0.393 | -0.313 |
| FICNQCGREFTQKGNLLRHIKL [46F_47I_49N_50Q_52G_53R_54E_55F_67L_, Q9UKT9] | -2.93 | -3.08 | -3.08 | -3.43 |
| FQCEQCGACFTQKGNLLRHIKL [46F_47Q_49E_50Q_52G_53A_54C_55F_67L_, Q9UKT9] | -1.81 | 0.107 | 0.542 | 3.02 |
| FCCPICGANFTQKGNLLRHIKL [46F_47C_49P_50I_52G_53A_54N_55F_67L_, Q9UKT9] | 2.07 | 2.16 | 2.33 | 2.22 |
| FMCEICGRGFTQKGNLLRHIKL [46F_47M_49E_50I_52G_53R_54G_55F_67L_, Q9UKT9] | -1.28 | -1.8 | -0.771 | -1.76 |
| LLCPICGFRCTQKGNLLRHIKL [46L_47L_49P_50I_52G_53F_54R_55C_67L_, Q9UKT9] | 0.662 | -0.346 | 0.856 | 2.44 |
| LSCPICGFICTQKGNLLRHIKL [46L_47S_49P_50I_52G_53F_54I_55C_67L_, Q9UKT9] | 1.06 | 1.05 | 1.47 | 0.848 |
| LTCPICGFRCTQKGNLLRHIKL [46L_47T_49P_50I_52G_53F_54R_55C_67L_, Q9UKT9] | 1.45 | 2.61 | 1.91 | 2.92 |
| LYCPICGFRCTQKGNLLRHIKL [46L_47Y_49P_50I_52G_53F_54R_55C_67L_, Q9UKT9] | 3.08 | 3.4 | 1.5 | 1.15 |
| LQCPICGFRCTQKGNLLRHIKL [46L_47Q_49P_50I_52G_53F_54R_55C_67L_, Q9UKT9] | 0.322 | 1.54 | 0.782 | 3.35 |
| LDCPICGFRCTQKGNLLRHIKL [46L_47D_49P_50I_52G_53F_54R_55C_67L_, Q9UKT9] | 2 | 0.931 | 1.11 | 2.55 |
| LECPICGFRCTQKGNLLRHIKL [46L_47E_49P_50I_52G_53F_54R_55C_67L_, Q9UKT9] | 1.29 | 0.491 | 2.73 | 3.62 |
| LVCPICGFRCTQKGNLLRHIKL [46L_47V_49P_50I_52G_53F_54R_55C_67L_, Q9UKT9] | 1.86 | 3.01 | 1.42 | 3.2 |
| LTCPICGFICTQKGNLLRHIKL [46L_47T_49P_50I_52G_53F_54I_55C_67L_, Q9UKT9] | -0.0311 | 0.718 | 1.67 | 1.78 |
| LRCPICGFRCTQKGNLLRHIKL [46L_47R_49P_50I_52G_53F_54R_55C_67L_, Q9UKT9] | -0.000253 | -0.254 | 0.655 | 1.06 |
| LMCPICGFRCTQKGNLLRHIKL [46L_47M_49P_50I_52G_53F_54R_55C_67L_, Q9UKT9] | 0.588 | 1.13 | 2.13 | 2 |
| LQCPICGFICTQKGNLLRHIKL [46L_47Q_49P_50I_52G_53F_54I_55C_67L_, Q9UKT9] | -0.0184 | 2.22 | 2.06 | 3.45 |
